Hits are enriched below; roughly 1.3% of the tested compounds scored in any of these assays.
WRN inhibitor: qHTS for Inhibitors of WRN Helicase. Bifunctional 3'-5' exonuclease/ATP-dependent helicase WRN (Homo sapiens), Q14191. WRN helicase unwinding, fluorescent forked duplex, kinetic. Potency, µM (top dose mostly 114 µM), for the others: top-dose activity change, negative = inhibition, hits mostly inhibitors. hit rate 0.46% among 360,000. AID 651768, 2012; also: potency is read from the fitted curve at half-maximal effect; % is scaled to controls: 0 for no effect and ±100 for the full control effect; nearly all actives have a fitted effect of over 55% in size
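Fluorescence dequenching readout, ex 525 nm/em 598 nm, kinetic mode: forked duplex DNA (100 nM final) with adjacent fluorophore and quencher unwound by WRN (20 nM final) with 2 mM ATP. Compound preincubation 15 min, room temperature.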
PGK inhibitor: qHTS Assay to Find Inhibitors of Phosphoglycerate Kinase; Phosphoglycerate kinase, glycosomal (Trypanosoma brucei brucei), P07378; PGK/GAPDH coupled, Kinase-Glo luminescence, 60 min; Potency, µM (highest dose often 57.5 µM), inactives show top-dose activity change, negative = inhibition, actives largely listed as inhibitors; hit rate 0.043% among 380,000; AID 602233, 2012; also: potency is read from the fitted curve at half-maximal effect; % is scaled to controls: 0 for no effect and ±100 for the full control effect; nearly all actives have a fitted effect of over 60% in size
Target sequence (P07378 whole entry, looked up): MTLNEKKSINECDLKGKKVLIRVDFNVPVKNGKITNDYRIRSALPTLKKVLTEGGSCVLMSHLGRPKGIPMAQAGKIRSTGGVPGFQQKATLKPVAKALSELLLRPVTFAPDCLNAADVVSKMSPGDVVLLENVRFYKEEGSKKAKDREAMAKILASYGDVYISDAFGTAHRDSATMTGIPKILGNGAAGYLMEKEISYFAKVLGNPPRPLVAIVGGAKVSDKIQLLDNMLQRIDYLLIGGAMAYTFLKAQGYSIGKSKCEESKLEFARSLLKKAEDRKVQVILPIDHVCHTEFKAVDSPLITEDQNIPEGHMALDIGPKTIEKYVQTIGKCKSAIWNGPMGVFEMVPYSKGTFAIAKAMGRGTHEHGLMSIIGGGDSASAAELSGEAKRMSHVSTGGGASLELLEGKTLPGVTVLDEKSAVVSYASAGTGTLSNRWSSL
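Luminescent ATP detection (Kinase-Glo Plus) follows a 60-minute room-temperature incubation, with wells lacking PGK as controls. Buffer: 100 mM TEA (pH 7.6), 5 mM MgCl2, 0.01% Tween-20. Coupling enzyme GAPDH (100 nM final) supplies unstable 1,3-BPG in-well.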
FEN1 inhibitor: qHTS Assay for the Inhibitors of Human Flap endonuclease 1 (FEN1). Potency, µM (top dose mostly 114 µM), for the others: at the highest dose activity change, negative = inhibition, most hits filed as inhibitors. AID 588795, 2011. hit rate 0.35% among 390,000. Recombinant FEN1 flap cleavage, fluorescence, 15 min. P39748; also: potency is read from the fitted curve at half-maximal effect; % is scaled to controls: 0 for no effect and ±100 for the full control effect; nearly all actives have a fitted effect of over 65% in size
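FEN1 at 10 nM preincubated with compounds 15 min at room temperature, then flap DNA substrate added at 50 nM final. Signal read at 0 and 15 min; concentration-response fitted with four-parameter Hill equation.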
PI5P4K alpha inh: qHTS for Inhibitors of phosphatidylinositol 5-phosphate 4-kinase (PI5P4K); Phosphatidylinositol 5-phosphate 4-kinase type-2 alpha (Homo sapiens), P48426; PI5P4Kalpha enzyme, ADP-Glo luminescence, 60 min; active compounds read low; max response, %; hit rate 1.2% among 330,000; active = max response of -50% or lower; inconclusive = between -30% and -50%; inactive = -30% or higher; also: value at the top dose of about 77 µM; % is scaled to controls: 0 for no effect and ±100 for the full control effect
Target sequence (P48426 whole entry, looked up): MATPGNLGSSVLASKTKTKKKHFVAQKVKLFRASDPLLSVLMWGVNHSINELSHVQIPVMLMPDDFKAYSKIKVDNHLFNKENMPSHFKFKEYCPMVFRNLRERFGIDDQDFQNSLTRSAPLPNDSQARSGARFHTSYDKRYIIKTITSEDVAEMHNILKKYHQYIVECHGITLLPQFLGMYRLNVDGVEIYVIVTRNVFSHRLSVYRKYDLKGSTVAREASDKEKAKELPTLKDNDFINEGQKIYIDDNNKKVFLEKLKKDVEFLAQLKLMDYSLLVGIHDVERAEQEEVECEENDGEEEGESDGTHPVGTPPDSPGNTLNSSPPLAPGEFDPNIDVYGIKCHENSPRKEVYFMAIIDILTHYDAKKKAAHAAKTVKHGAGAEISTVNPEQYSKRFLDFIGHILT
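Compounds were pin-transferred onto PI5P4Kalpha and substrate in HEPES pH 7.4 buffer with EGTA, CHAPS and 5% DMSO. ATP (5 microM final) started the reaction, which ran 60 minutes at room temperature before ADP-Glo detection.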
GRP78 ERSR act: qHTS for Inducers of the Endoplasmic Reticulum Stress Response (ERSR) in Human Glioma: qHTS; AID 602332, 2012; hit rate 0.02% among 420,000; U87-MG GRP78 promoter luciferase reporter, 16 h; Potency, µM, inactives show at the highest dose activation, most hits filed as activators; also: potency is read from the fitted curve at half-maximal effect; series mostly up to about 76 µM; % of control where 0% means no effect; nearly all actives have a fitted effect of over 35% in size
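Stably transfected U87-MG glioma cells carrying a GRP78-based luciferase sensor; 16 h compound incubation. Luminescence end-point read 10 min after Bright-Glo addition at room temperature.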
Pin1 inh: qHTS Assay to Find Inhibitors of Pin1; Peptidyl-prolyl cis-trans isomerase NIMA-interacting 1 (Homo sapiens), Q13526; Pin1 FP peptide displacement, HiFluor488, 10 min; Potency, µM (top dose mostly 115 µM), inactives show top-dose activity, negative = inhibition, most hits filed as inhibitors; hit rate 0.009% among 390,000; AID 504891, 2011; active = well fitted inhibition curve with a large enough effect in the polarisation, with a control signal flat, not every such curve was filed as active; inconclusive = small, poorly fitted or top-dose-only effect, or effect the other way, or a change in a side signal; inactive = no such curve, though single readings can be large or run the other way; the % refers to the polarisation; also: potency is read from the fitted curve at half-maximal effect; % is scaled to controls: 0 for no effect and ±100 for the full control effect
* hit, by the source's call; i = inactive; ? = inconclusive; . = no result given; [ ] = remark or other dose. Unless noted, calls follow the shape of the dose curve; as a rule, active = well fitted curve in the direction sought with a large enough effect; inconclusive = small, poorly fitted or top-dose-only effect, or another doubt; inactive = no such curve, though single readings can be large; an effect the other way counts as inactive or inconclusive.

SMILES | WRN inhibitor | PGK inhibitor | FEN1 inhibitor | PI5P4K alpha inh | GRP78 ERSR act | Pin1 inh
S=C(NCCCNc1ccc(Br)cn1)NCCCc1cnc[nH]1 | . | . | . | . | . | -1.5%
Cc1cccc(NC(=O)COc2ccc(/C=C\c3[nH]c(=O)[nH]c(=O)c3[N+](=O)[O-])cc2)c1 | ? | ? | 44.7µM* | -56.5* | -1.7% | ?
CCc1cccc(NC(=O)CN2C(=O)CCc3cc(S(=O)(=O)N4CCOCC4)ccc32)c1 | . | -8.2% | -3.7% | . | -0.6% | -0.2%
COc1cccc(Nc2nc3ccccc3nc2NS(=O)(=O)c2cccs2)c1 | -34.1% | -1.5% | -4.8% | -1.6 | 2.8% | .
O=C1CCc2cc(S(=O)(=O)Nc3cccc4ccccc34)ccc2N1 | . | . | . | . | . | 1.2%
Cc1ccccc1-c1cc(C(=O)N2CCCC2)c2ccccc2n1 | -21.9% | 6.1% | 1.1% | -57.8* | -4.7% | -1.3%
O=C(O)c1ccc(Nc2ccc(Cl)c(Cl)c2)c([N+](=O)[O-])c1 | -9.3% | 4.7% | 12.1% | -52.3* | 2.9% | ?
COc1cccc(/C=N/Nc2cc(N3CCOCC3)ncn2)c1O | -7.8%[57.1 µM] | -10.1% | -23.9% | -97.7* | -0.7% | 17.3%
O=C(Nn1c(-c2ccc(Br)cc2)nc2ccccc2c1=O)c1cccnc1 | ? | -2.0% | 1.3% | -56.2* | 4.0% | -2.1%
N#C/C(=C/c1ccc(-c2ccc([N+](=O)[O-])cc2)o1)C(=O)Nc1nc(-c2cccs2)cs1 | ? | -0.9% | -7.0% | -65.7* | -0.1% | ?
O=C1NC(=S)S/C1=C/c1ccc(OC(=O)c2ccco2)cc1 | -11.6% | -6.3% | -1.3% | -61.9* | ? | ?
CCOc1cc(/C=C2/C(=N)N3C(=NC2=O)SN=C3S(=O)(=O)CC)ccc1OC(=O)c1ccco1 | -9.9% | -4.7% | -3.7% | ? | 0.6% | 43.6%
Cc1ccc2nc(/C(C#N)=C/c3ccc(-c4ccc(F)cc4F)o3)[nH]c2c1 | . | i | -21.5% | . | -3.1% | ?
CCN(CC)c1ccc(/C=C/c2sc3ccccc3[n+]2CCCCI)cc1 | . | . | ? | . | -8.4% | .
Cc1c(C(=O)N2CCCC(C)C2)sc2ncnc(N3CCCCC3C)c12 (stereo not given) | -2.4% | 7.8% | -14.6% | 0.1 | -3.9% | -0.9%
Cc1ccc(S(=O)(=O)Nc2ccc(O)c3ncccc23)cc1 | -26.2% | -10.1% | 12.6µM* | 0.8 | -1.5% | -7.7%
CN(Cc1nccs1)c1ncnc2ccc(-c3ccc4c(c3)OCO4)cc12 | . | . | . | . | . | -0.8%
S=c1[nH]nc(-c2ccccc2)o1 | 6.0% | -1.2% | 5.9% | ? | -0.7% | 0.3%
NC(=O)c1cc2ccc(O)cc2oc1=Nc1ccccc1 | -2.7% | -13.4% | 0.3% | -72.2* | 2.5% | -13.1%
COc1ccc(S(=O)(=O)CC(=O)c2cc3cc(Br)ccc3oc2=O)cc1 | ? | 2.5% | ? | -75.2* | 11.3% | -6.1%
Cc1c(OCC(N)=O)ccc2c(-c3ccccc3)cc(=O)oc12 | 50.1µM* | -1.8% | ? | -4.2 | -0.7% | 266.2%
Cc1ccc(C(=O)CC2(O)C(=O)Nc3ccccc32)s1 (stereo not given) | 6.7% | i | -3.1% | -54.5* | -2.8% | -1.7%
Cc1ccc(NS(=O)(=O)c2ccc3c(c2)CCC(C)(C)O3)cc1C | . | . | . | . | . | 89.2%
O=C1c2ccccc2C(=O)N1Cc1ccccc1 | . | . | . | . | . | 1.2%
CC(C)(C)C1CCc2c(C(=O)NNC(=O)/C=C/C(=O)O)csc2C1 (stereo not given) | -7.6% | -3.1% | -0.1% | -68.9* | 1.3% | -0.5%
SMILES | WRN inhibitor | PGK inhibitor | FEN1 inhibitor | PI5P4K alpha inh | GRP78 ERSR act | Pin1 inh
CCn1c(-c2cccc(OC)c2)nc2cc(NC(C)=O)cc(C(=O)N3CCCC(C(C)=O)C3)c21 (stereo not given) | . | . | . | . | -3.1% | .
CN1C(=O)NC2(O)C(=O)c3ccccc3C12O (stereo not given) | ? | 2.8% | -4.1% | -50.5* | -2.9% | 2.3%
O=C1N=C(N2C=CC(=C3C=CNC=C3)C=C2)/C(=C/N=NC(=O)c2ccccc2O)S1 | -31.2% | ? | ? | -60.7* | 2.4% | ?
O=C(NCCO)c1cn(C2CCN(Cc3c(F)cccc3Cl)CC2)nn1 | . | . | . | . | -2.7% | .
CC(=O)N1CCC[C@H]1C(=O)N1CCc2c(cnc(C)c2CNC(=O)/C=C/c2cccs2)C1 | . | . | . | . | -0.9% | .
CC1=Nc2ccccc2/C1=C\c1sc(Nc2ccc(C)cc2)nc1O | -3.7% | -1.8% | -18.4% | -66.1* | -0.8% | 41.8%
O=c1[nH]c(=S)[nH]c2scc(-c3ccc(Br)cc3)c12 | ? | i | -8.3% | -54.9* | -3.8% | 9.8%
COc1cc2sc3cc(NCCCN4CCOCC4)ccc3c(=O)c2cc1OC | -30.3% | -3.9% | ? | 3.6 | 7.0% | ?
COc1ccc2ccccc2c1C1CC(=O)N2CN(C)CSC2=C1C#N (stereo not given) | -30.3% | -4.2% | 0.3% | -84.2* | -4.1% | ?
O=C1NC(=Nc2ccccc2Cl)S/C1=C\c1cccc([N+](=O)[O-])c1O | -21.5%[11.6 µM] | ? | ? | -84.7* | 3.7% | 11.6%
O=[N+]([O-])c1ccc([S+](=O)([O-])N2CCN([S+](=O)([O-])c3ccc4c(c3)OCCO4)CC2)c([N+](=O)[O-])c1 | . | . | . | . | . | -18.9%
O=C(NNc1cccc(Cl)n1)c1ccccc1CC[N+](=O)[O-] | ? | 0.0% | -11.6% | -78.1* | 1.1% | -15.3%
Oc1[nH]c(=S)sc1C=C1N=c2ccccc2=N1 | -18.3% | 25.6% | -27.5% | -20.6 | 8.5% | -0.7%
O=C(O)c1cc(NN=Nc2cccc(S(=O)(=O)O)c2)cc([N+](=O)[O-])c1 | -1.2% | -1.0% | 6.3% | -55.5* | -5.2% | 0.0%
CC1(C)CC(=O)C2=C(C1)c1c(ccc3ccccc13)NC2c1cc([N+](=O)[O-])cc([N+](=O)[O-])c1O (stereo not given) | ? | -13.2% | ? | -58.6* | 0.0% | .
COc1ccccc1N1CSC2=C(C#N)C(c3ccc(SC)cc3)CC(=O)N2C1 (stereo not given) | -23.7% | -8.3% | ? | -83.3* | -0.9% | .
Cc1c(CCC(=O)O)c(=O)oc2c(C)c3occ(-c4ccc(Cl)cc4)c3cc12 | 56.2µM* | -21.8% | ? | -17.3 | 3.2% | -24.1%
O=c1c2ccccc2c(-c2n[nH]c(=S)o2)nn1Cc1ccccc1 | -2.7% | i | -4.2% | -85.5* | 2.6% | -9.9%
O=C(CN1Cc2ccccc2OC(c2ccsc2)C1)NCc1ccc2c(c1)OCO2 (stereo not given) | . | . | . | . | -3.6% | .
Nc1nc(N=Nc2ccc(O)cc2)cc(=O)[nH]1 | -15.4% | -12.1% | . | -51.8* | -2.2% | .

Screens from PubChem BioAssay.
